Source: PubChem
DT40 TDP1 CPT: qHTS for Inhibitors of human tyrosyl-DNA phosphodiesterase 1 (TDP1): qHTS in cells in presence of CPT; actives 12% (n = 420,000); Potency, µM (top dose mostly 46.2 µM), without a hit: at the highest dose activity change, negative = growth inhibition, most hits filed as inhibitors; chicken DT40 Tdp1-/-;hTDP1 cells + 20 nM CPT, ATP luminescence, 48 h; note: potency is the fitted concentration of half-maximal effect; nearly all actives have a fitted effect of over 55% in size
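Cell growth measured by CellTiter-Glo luminescence after a minimum 48 h, 37 C compound exposure with 20 nM CPT in Tdp1-knockout DT40 cells stably expressing hTDP1, seeded 400/well; qHTS titration format.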
HT1080-NT tox: qHTS for induction of synthetic lethality in tumor cells producing 2HG: qHTS for the HT-1080-NT fibrosarcoma cell line; HT-1080-NT fibrosarcoma viability, CellTiter-Glo ATP luminescence, 48 h; Potency, µM (top dose mostly 46.1 µM), for inactives: at the highest dose activity, negative = less viability, hits mostly cytotoxic; actives 1.6% (n = 360,000);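 note: NT is the 2HG producing partner of a matched IDH1 knockdown line; potency is the fitted concentration of half-maximal effect; 0% = DMSO-treated cells and -100% = media-only wells without cells; nearly all actives have a fitted effect of over 55% in size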
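Toxicity toward the 2HG-producing NT line was scored as %Activity, normalised to DMSO and no-cell wells, from CellTiter-Glo luminescence after 48 hours' treatment.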
HT1080 IDH1KD tx: qHTS for induction of synthetic lethality in tumor cells producing 2HG: qHTS for the HT-1080-IDH1KD cell line | HT-1080 IDH1 knockdown viability, ATP luminescence, 48 h | Potency, µM (doses to about 46.1 µM), for the others: at the top dose activity, negative = toxicity, usual class: cytotoxic | actives 2% (n = 360,000);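 note: potency is the fitted concentration of half-maximal effect; 0% = DMSO wells and -100% = cell-free medium wells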
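Luminescent ATP read-out (CellTiter-Glo, 10 min at room temperature) after 48 h compound exposure at 37 °C gave viability of IDH1-knockdown HT-1080 cells. Activity was normalised to DMSO and cell-free wells, then fitted as concentration-response curves.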
IL1B secr inh: qHTS for Inhibitors of Inflammasome Signaling: IL-1-beta AlphaLISA Primary Screen; activity change, % at 57.5 µM; actives 4.7% (n = 360,000); AID 743279, 2014; THP-1 LPS/ATP IL-1B secretion, AlphaLISA, 16 h; active compounds read low; in the data active = activity change below about -50%; inconclusive = mostly about -30% to -49%
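Secreted IL-1B measured by AlphaLISA bead assay after 16 h compound exposure of THP-1 cells; compounds (final up to 57.5 uM) added 1 h before LPS (250 ng/mL) and ATP (1.25 mM) stimulation; lower signal means less secretion.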
DT40 TDP1 no CPT: qHTS for Inhibitors of human tyrosyl-DNA phosphodiesterase 1 (TDP1): qHTS in cells in absence of CPT; DT40 Tdp1-/- hTDP1 cells, no CPT, ATP luminescence, 48 h; Potency, µM (top dose mostly 46.2 µM), for inactives: top-dose activity change, negative = growth inhibition, usual class: inhibitors; actives 15% (n = 420,000); note: potency is the fitted concentration of half-maximal effect; nearly all actives have a fitted effect of over 55% in size
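No-CPT arm: Tdp1-/-;hTDP1 DT40 cells (400/well) plus compounds, incubated ≥48 hr at 37 °C. Readout CellTiter-Glo luminescence.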
The depositor's hits bear a star; ? = inconclusive; / = not tested or not shown; ! = not confirmed by another sample; [ ] = remark or other dose. The list is not random: actives were taken first. Their share in the collection is about 19%. Unless noted, calls come from the whole dose curve; as a rule, active = well fitted curve in the direction sought with a large enough effect; inconclusive = small, poorly fitted or top-dose-only effect, or another doubt; inactive = no such curve, though single readings can be large; an effect the other way counts as inactive or inconclusive. Unless noted, % is set by controls: 0 for no effect and ±100 for the full control effect.

SMILES	DT40 TDP1 CPT	HT1080-NT tox	HT1080 IDH1KD tx	IL1B secr inh	DT40 TDP1 no CPT
NC(c1csc(Nc2nccc(C(F)(F)F)n2)n1)C1CCCCC1 (centres undefined)	?	21µM*	21µM*	?	12µM*
CC(=O)Nc1ccc(S(=O)(=O)Nc2ccc3c(c2)OCO3)cc1	-30%	-8%	-10%	0	?
Cc1ccccc1C(=O)N1CCC(C(=O)Nc2ccc(S(=O)(=O)N3C(C)CCCC3C)cc2)CC1 (centres undefined)	12µM*	-1%[9.24 µM]	?	?	10µM*
CN(C)CCN(Cc1cccs1)c1ccccn1	?	-13%	-16%	-9	24µM*!
COc1cc2c(C(=O)N3CCN(c4ccccc4)CC3)c(C)oc2cc1Br	?	?	?	-27	18µM*
Cc1ccc(NC(=O)C(=O)C2C(=O)Nc3ccccc32)cc1 (centres undefined)	?	11%	5%	-7	?
O=C(COc1ccccc1C(=O)Nc1ccccc1)Nc1ccccc1-c1ccccc1	13µM*	/	/	/	?
CS(=O)(=O)N1CCN(C(=O)c2cc(-c3cccnc3)nc3ccc(Cl)cc23)CC1	0%	-3%	0%	43	?
COc1ccccc1-c1cccc(-c2nc(C(=O)Nc3nccs3)cc3c2[C@@H](CCO)N(C(=O)CC2CC2)C3)c1	18µM*	-11%	2%	?	12µM*
Fc1cccc(CSc2ccc(-c3cccs3)nn2)c1	-29%	/	/	/	?
Cc1ccc(SCC(=O)NC(=O)NCCC(C)C)c(C)c1	7%	-6%	-12%	3	-2%
COc1ccc(NC(=O)C(=O)NCCc2csc3nc(-c4ccccc4F)nn23)cc1OC	0%	/	/	/	3%
COc1cccc(CNC(=O)CCCCCNC(=O)N2CCn3c2nc2ccccc23)c1	16µM*	5%	17%	10	-28%
Cc1nc2ccccn2c1-c1csc(NCc2ccco2)n1	13µM*	-27%	-25%	?	21µM*
COc1ccc(-c2nc3scc(CCNS(=O)(=O)c4c(C)cc(C)cc4C)n3n2)cc1OC	15µM*	/	/	/	23µM*
COc1ccc(Cn2ccnc2SCC(=O)Nc2ccc(F)cc2F)cc1	?	-1%	-3%	0	23µM*
CCc1ccccc1NC(=O)Cn1c2ncccc2c(=O)n1-c1ccccc1	-21%	/	/	/	-19%
COc1ccccc1C(=O)Nc1ccc(C(=O)OCc2cc(=O)n3nc(C4CC4)sc3n2)cc1	-15%	/	/	/	-20%
Cc1cc(-n2c(C)cc(C(=O)COc3cc(F)ccc3[N+](=O)[O-])c2C)no1	?	-3%	-15%	20	15µM*
CN1CCN(C(=S)C(=O)Nc2ccc(Br)cc2)CC1	13µM*	4%	1%	12	?
CS(=O)(=O)c1ccc(C(=O)Nc2cc(S(C)(=O)=O)ccc2Cl)cc1	2%	29%	?	-16	1%
Cc1cccc(Cn2c(=O)n(-c3ccccc3C)c(=O)c3c2c2cc(C)ccc2n3C)c1	23µM*	/	/	/	21µM*
